In PubChem BioAssay (NCATS):
Records with an inconclusive call do not appear. Where a call stands in place of a potency, no number is given. Activity calls are given as the source filed them. Calls come from the whole dose curve; as a rule, active = well fitted curve in the direction sought with a large enough effect; inconclusive = small, poorly fitted or top-dose-only effect, or another doubt; inactive = no such curve, though single readings can be large; an effect the other way counts as inactive or inconclusive.

Tests used:
[1] = target: Voltage-gated inwardly rectifying potassium channel KCNH2 (Homo sapiens) (UniProt Q12809); assay: qHTS Assay for Small Molecule Inhibitors of the Human hERG Channel Activity (AID 588834);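 note: lower thallium flux fluorescence means stronger hERG block; nearly all actives have a fitted effect of over 50% in size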
How it was run: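 Homogeneous FluxOR thallium flux assay using hERG-expressing U2OS cells (BacMam). Compound treatment about 10 minutes preceded stimulation; reduced fluorescence taken as channel block.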

[2] = target: Luciferin 4-monooxygenase (Photinus pyralis) (UniProt P08659); assay: Biochemical firefly luciferase enzyme assay for NPC (AID 624030); note: nearly all actives have a fitted effect of over 70% in size
How it was run: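 Purified P. pyralis luciferase at 10 nM in 50 mM Tris Acetate (final), luminescence read within 5 minutes of enzyme addition to compounds. Activity normalised to PTC124 versus DMSO; concentration-response curves classed by r2, magnitude and activity.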

[3] = S16 Schwann cell viability assay (CellTiter-Glo assay) (AID 624031); note: nearly all actives have a fitted effect of over 70% in size
How it was run: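 Parental S16 cells, 24 h compound, 37 °C. ATP-luminescence viability; DMSO = 0% activity, empty wells as reference; curves classified by fit quality and efficacy.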
Potency is the fitted concentration of half-maximal effect.

Chain of Luciferin 4-monooxygenase (Photinus pyralis) (P08659 whole entry, looked up): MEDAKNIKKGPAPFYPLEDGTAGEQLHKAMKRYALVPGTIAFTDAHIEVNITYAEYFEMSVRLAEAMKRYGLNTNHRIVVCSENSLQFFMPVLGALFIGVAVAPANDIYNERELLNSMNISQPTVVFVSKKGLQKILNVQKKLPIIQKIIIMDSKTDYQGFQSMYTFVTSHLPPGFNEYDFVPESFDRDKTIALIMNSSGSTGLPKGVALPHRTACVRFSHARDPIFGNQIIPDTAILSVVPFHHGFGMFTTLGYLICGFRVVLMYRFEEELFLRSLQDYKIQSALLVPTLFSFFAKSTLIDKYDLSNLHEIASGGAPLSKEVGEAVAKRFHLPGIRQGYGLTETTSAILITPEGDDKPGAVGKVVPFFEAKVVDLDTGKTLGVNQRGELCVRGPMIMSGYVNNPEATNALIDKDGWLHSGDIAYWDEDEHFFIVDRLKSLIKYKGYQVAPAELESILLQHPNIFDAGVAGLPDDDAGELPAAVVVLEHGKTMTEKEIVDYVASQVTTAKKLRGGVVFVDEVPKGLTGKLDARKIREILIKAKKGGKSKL
Chain of Voltage-gated inwardly rectifying potassium channel KCNH2 (Homo sapiens) (Q12809 whole entry, looked up): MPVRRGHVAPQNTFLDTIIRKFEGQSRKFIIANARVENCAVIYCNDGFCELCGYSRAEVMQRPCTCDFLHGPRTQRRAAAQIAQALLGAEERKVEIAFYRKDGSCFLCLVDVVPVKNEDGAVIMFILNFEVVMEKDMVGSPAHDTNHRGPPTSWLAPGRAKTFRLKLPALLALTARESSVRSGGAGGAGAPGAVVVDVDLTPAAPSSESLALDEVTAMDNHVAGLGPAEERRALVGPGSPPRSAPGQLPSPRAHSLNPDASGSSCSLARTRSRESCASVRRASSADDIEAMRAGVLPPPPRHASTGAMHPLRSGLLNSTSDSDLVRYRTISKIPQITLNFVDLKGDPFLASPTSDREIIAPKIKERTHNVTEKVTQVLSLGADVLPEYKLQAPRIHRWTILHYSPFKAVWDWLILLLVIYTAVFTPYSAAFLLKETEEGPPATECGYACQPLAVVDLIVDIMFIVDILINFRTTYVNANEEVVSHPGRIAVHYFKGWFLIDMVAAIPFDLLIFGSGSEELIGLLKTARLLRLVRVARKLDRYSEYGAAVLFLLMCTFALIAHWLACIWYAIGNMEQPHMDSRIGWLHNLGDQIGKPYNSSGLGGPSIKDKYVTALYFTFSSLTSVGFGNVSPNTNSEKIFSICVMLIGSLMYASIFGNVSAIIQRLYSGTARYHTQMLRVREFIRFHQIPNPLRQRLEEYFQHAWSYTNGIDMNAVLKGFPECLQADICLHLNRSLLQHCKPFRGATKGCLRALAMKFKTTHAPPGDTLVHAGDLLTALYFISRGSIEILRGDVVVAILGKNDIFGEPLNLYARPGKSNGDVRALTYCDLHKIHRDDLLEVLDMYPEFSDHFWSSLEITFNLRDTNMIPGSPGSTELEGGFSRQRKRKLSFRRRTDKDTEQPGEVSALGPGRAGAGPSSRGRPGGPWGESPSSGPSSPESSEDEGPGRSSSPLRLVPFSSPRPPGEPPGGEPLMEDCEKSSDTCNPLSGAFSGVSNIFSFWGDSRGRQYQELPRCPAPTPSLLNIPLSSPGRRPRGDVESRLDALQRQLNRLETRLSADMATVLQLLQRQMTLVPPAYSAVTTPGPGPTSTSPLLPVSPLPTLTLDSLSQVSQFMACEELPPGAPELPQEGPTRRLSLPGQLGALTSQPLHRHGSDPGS

CCOc1ccc(NC(=O)CC(C)O)cc1 (stereo not drawn)
Potency [1]: inactive
Potency [2]: inactive
Potency [3]: inactive

CC(C)C[C@H]1C(=O)N2CCC[C@H]2[C@]2(O)O[C@](NC(=O)[C@@H]3C=C4c5cccc6[nH]c(Br)c(c56)C[C@H]4N(C)C3)(C(C)C)C(=O)N12
Potency [1]: inactive

CC(=O)OCC(=O)[C@@]12N=C(C)O[C@@H]1C[C@H]1[C@@H]3CCC4=CC(=O)C=C[C@]4(C)[C@H]3[C@@H](O)C[C@@]12C
Potency [1]: inactive

COc1cc(-c2ccc(=O)[nH]n2)ccc1OC(F)F
Potency [1]: inactive
Potency [2]: inactive
Potency [3]: inactive

CC[C@@H](CO)NCCN[C@@H](CC)CO
Potency [1]: inactive

Nc1nc2ncc(CNc3ccc(C(=O)N[C@@H](CCC(=O)O)C(=O)O)cc3)nc2c(=O)[nH]1
Potency [1]: inactive

COc1cc(NS(C)(=O)=O)ccc1Nc1c2ccccc2nc2ccccc12
Potency [2]: 14.4 µM (active)
Potency [3]: 32.2 µM (active)

CC(=O)c1ccc2c(c1)N(CCCN1CCC(CCO)CC1)c1ccccc1S2
Potency [1]: 1.26 µM (active)
Potency [2]: inactive
Potency [3]: inactive

CCN(CC)CCOc1ccc(C(O)(Cc2ccc(Cl)cc2)c2ccc(C)cc2)cc1 (stereo not drawn)
Potency [1]: 3.98 µM (active)
Potency [2]: inactive

Cc1cccn2c(=O)c(-c3nnn[nH]3)cnc12
Potency [1]: inactive
Potency [2]: inactive
Potency [3]: inactive

c1ccc(OCc2ccc(CCCN3CCOCC3)cc2)cc1
Potency [1]: 12.6 µM (active)
Potency [2]: inactive

C[C@@H](CN(C)C)CN1c2ccccc2Sc2ccccc21
Potency [1]: 6.31 µM (active)
Potency [2]: inactive

CN1CCN(C(c2ccccc2)c2ccccc2)CC1
Potency [1]: inactive
Potency [2]: inactive
Potency [3]: inactive

C[C@@H]1C(=O)NC2=Nc3cccc(Cl)c3CN21
Potency [1]: inactive
Potency [2]: inactive

CN=C(NC#N)Nc1ccc(C2=NNC(=O)CC2C)cc1 (stereo not drawn)
Potency [1]: inactive
Potency [2]: inactive
Potency [3]: inactive

O=C(OCC(O)CO)c1ccccc1Nc1ccnc2cc(Cl)ccc12 (stereo not drawn)
Potency [1]: inactive

NCCc1ccn[nH]1
Potency [1]: inactive
Potency [2]: inactive
Potency [3]: inactive

CCCn1c(=O)[nH]c(=O)c2[nH]cnc21
Potency [1]: inactive
Potency [2]: inactive
Potency [3]: inactive

CCOC(=O)COc1ccc2c(C)c(CCN(CC)CC)c(=O)oc2c1Cl
Potency [1]: 12.6 µM (active)
Potency [2]: inactive

CC1=C(C(=O)OC(C)C)C(c2cccc([N+](=O)[O-])c2)C(C(=O)OC2CN(C(c3ccccc3)c3ccccc3)C2)=C(N)N1 (stereo not drawn)
Potency [1]: inactive
Potency [2]: inactive

CCN(CC)CCNC(=O)COc1ccc(Cl)cc1
Potency [1]: 14.1 µM (active)
Potency [2]: inactive
Potency [3]: inactive

CC(=O)N/N=C/c1ccc([N+](=O)[O-])o1
Potency [1]: inactive
Potency [2]: inactive

COc1cc(OC)cc(OC)c1
Potency [1]: inactive
Potency [2]: inactive
Potency [3]: inactive

CCCCCCCCCCOCC(O)CN (stereo not drawn)
Potency [1]: 25.1 µM (active)
Potency [2]: inactive

CCC(=O)c1c(O)cc(O)cc1O
Potency [1]: inactive
Potency [2]: inactive
Potency [3]: inactive

O=c1[nH]c(=O)n([C@H]2C[C@H](O)[C@@H](CO)O2)cc1C(F)(F)F
Potency [1]: inactive

C[C@]12C=CC(=O)C=C1[C@@H](F)C[C@@H]1[C@@H]2[C@@H](O)C[C@@]2(C)[C@H]1CC[C@]2(O)C(=O)CO
Potency [1]: inactive
Potency [2]: inactive

CN=C(NC#N)NCCSCc1csc(N=C(N)N)n1
Potency [1]: inactive
Potency [2]: inactive
Potency [3]: inactive

CC(Cc1cccc(C(F)(F)F)c1)NCCOC(=O)c1ccccc1 (stereo not drawn)
Potency [1]: 10 µM (active)
Potency [2]: inactive

OC[C@H]1O[C@@H](n2cnc3c(=S)nc[nH]c32)[C@H](O)[C@@H]1O
Potency [1]: inactive

CN1CCN(CCCN2c3ccccc3Sc3ccc(S(=O)(=O)N(C)C)cc32)CC1
Potency [1]: 6.31 µM (active)
Potency [2]: inactive

c1ccc(CNCCNCc2ccccc2)cc1
Potency [1]: inactive
Potency [2]: inactive
Potency [3]: inactive

Cc1ccc(O)c2ncccc12
Potency [1]: inactive
Potency [2]: inactive

NC(=O)C(=O)N/N=C/c1ccc([N+](=O)[O-])o1
Potency [1]: inactive
Potency [2]: inactive

O=C1OC2(c3ccc(O)cc3Oc3cc(O)ccc32)c2ccccc21
Potency [1]: 0.631 µM (active)
Potency [2]: inactive

NC(CS)C(=O)O (stereo not drawn)
Potency [1]: inactive
Potency [2]: inactive
Potency [3]: inactive

CCCCC1=NC2(CCCC2)C(=O)N1Cc1ccc(-c2ccccc2-c2nn[nH]n2)cc1
Potency [1]: inactive
Potency [2]: inactive
Potency [3]: inactive

O=C(CCCN1CCC(O)(c2ccc(Br)cc2)CC1)c1ccc(F)cc1
Potency [1]: 0.126 µM (active)
Potency [2]: inactive
Potency [3]: inactive

N[C@@H](Cc1cnc[nH]1)C(=O)O
Potency [1]: inactive
Potency [2]: inactive
Potency [3]: inactive

CCN(CC)CCOC(=O)C(c1ccccc1)C1CCCCC1 (stereo not drawn)
Potency [1]: 12.6 µM (active)
Potency [2]: inactive
Potency [3]: inactive

Cc1ccnc(NS(=O)(=O)c2ccc(N)cc2)n1
Potency [1]: inactive
Potency [2]: inactive
Potency [3]: inactive

CCCCc1nc(Cl)c(CO)n1Cc1ccc(-c2ccccc2-c2nn[nH]n2)cc1
Potency [1]: inactive
Potency [2]: inactive
Potency [3]: inactive

C#C[C@]1(O)CC[C@H]2[C@@H]3CCc4cc(OC5CCCC5)ccc4[C@H]3CC[C@@]21C
Potency [1]: inactive
Potency [2]: inactive
Potency [3]: 32.2 µM (active)

CCOC(=O)/C=C(C)/C=C/C=C(C)/C=C/c1c(C)cc(OC)c(C)c1C
Potency [1]: inactive
Potency [2]: inactive
Potency [3]: inactive

CCn1cc(C(=O)O)c(=O)c2cnc(N3CCCC3)nc21
Potency [1]: inactive
Potency [2]: inactive
Potency [3]: inactive

CCCCN1CCCC1C(=O)Nc1c(C)cc(C)cc1C (stereo not drawn)
Potency [1]: inactive
Potency [2]: inactive
Potency [3]: inactive

C[C@]12CCC(=O)C=C1CC[C@H]1[C@@H]3CC[C@](O)(C(=O)CO)[C@@]3(C)C[C@H](O)[C@@]12F
Potency [1]: inactive
Potency [2]: inactive
Potency [3]: inactive

Nc1ccc(C(=O)Nc2ccccc2N)cc1
Potency [1]: inactive
Potency [2]: inactive
Potency [3]: inactive

CCOc1ccc2nc3cc(N)ccc3c(N)c2c1
Potency [1]: inactive
Potency [2]: inactive
Potency [3]: 12.8 µM (active)

Cc1ncc(CSSCc2cnc(C)c(O)c2CO)c(CO)c1O
Potency [1]: inactive
Potency [2]: inactive
Potency [3]: inactive

CCN1CCCC1=O
Potency [1]: inactive
Potency [2]: inactive
Potency [3]: inactive

CCN1CCN(c2cc3c(cc2F)c(=O)c(C(=O)O)cn3C2CC2)CC1
Potency [1]: inactive
Potency [2]: inactive
Potency [3]: inactive

CN1CCC(=C2c3ccccc3Sc3ccccc32)CC1
Potency [1]: 4.47 µM (active)
Potency [2]: inactive
Potency [3]: 28.7 µM (active)

c1ccc(-c2ccc(C(c3ccccc3)n3ccnc3)cc2)cc1 (stereo not drawn)
Potency [1]: 12.6 µM (active)
Potency [2]: inactive
Potency [3]: inactive

COc1cc(C(=S)N2CCOCC2)cc(OC)c1OC
Potency [1]: inactive
Potency [2]: inactive
Potency [3]: inactive

NCCC(O)(P(=O)(O)O)P(=O)(O)O
Potency [1]: inactive
Potency [2]: inactive
Potency [3]: inactive

CCN(CC)C(=O)N1CCN(C)CC1
Potency [1]: inactive
Potency [2]: inactive
Potency [3]: inactive

O=C(COc1ccc(Cl)cc1)N1CCN(Cc2ccc3c(c2)OCO3)CC1
Potency [1]: 15.8 µM (active)
Potency [2]: inactive
Potency [3]: inactive

O=C(O)CNC(=O)c1ccccc1
Potency [1]: inactive
Potency [2]: inactive
Potency [3]: inactive

NC(CO)(CO)CO
Potency [1]: inactive
Potency [2]: inactive
Potency [3]: inactive

C[C@@H]1C[C@H]2[C@@H]3CCC4=CC(=O)C=C[C@]4(C)[C@@]3(F)[C@@H](O)C[C@]2(C)[C@H]1C(=O)CO
Potency [1]: inactive
Potency [2]: inactive
Potency [3]: inactive

O=c1c(-c2ccccc2)c1-c1ccccc1
Potency [1]: inactive
Potency [2]: inactive
Potency [3]: inactive

CCCCC(CC)CN=C(N)NC(N)=NCCCCCCN=C(N)NC(N)=NCC(CC)CCCC (stereo not drawn)
Potency [1]: inactive
Potency [2]: inactive
Potency [3]: 20.3 µM (active)

CN1CCC[C@@H]1c1cccnc1
Potency [1]: inactive
Potency [2]: inactive
Potency [3]: inactive

CC(=O)Nc1c(I)cc(I)c(C(=O)O)c1I
Potency [1]: inactive
Potency [2]: inactive
Potency [3]: inactive

Cc1c(F)c(N2CCNC(C)C2)cc2c1c(=O)c(C(=O)O)cn2C1CC1 (stereo not drawn)
Potency [1]: inactive
Potency [2]: inactive
Potency [3]: inactive

Oc1ccc(Cl)c2cccnc12
Potency [1]: inactive
Potency [2]: inactive
Potency [3]: inactive

N[C@H](Cc1c[nH]c2ccccc12)C(=O)O
Potency [1]: inactive
Potency [2]: inactive
Potency [3]: inactive

Cc1cc(O)c(C(C)C)cc1Cl
Potency [1]: inactive
Potency [2]: inactive
Potency [3]: inactive

CC(C)(CO)[C@@H](O)C(=O)NCCCO
Potency [1]: inactive
Potency [2]: inactive
Potency [3]: inactive

CCCCCCCCCCCCCCCCOP(=O)([O-])OCC[N+](C)(C)C
Potency [1]: inactive
Potency [2]: inactive
Potency [3]: inactive

C[C@H](O)C(=O)Nc1c(I)c(C(=O)NC(CO)CO)c(I)c(C(=O)NC(CO)CO)c1I
Potency [1]: inactive
Potency [2]: inactive
Potency [3]: inactive

COc1ccc(CN2CCN(C(c3ccc(F)cc3)c3ccc(F)cc3)CC2)c(OC)c1OC
Potency [1]: 1.12 µM (active)
Potency [2]: inactive
Potency [3]: 28.7 µM (active)

CC(C)=CCC1C(=O)N(c2ccccc2)N(c2ccccc2)C1=O
Potency [1]: inactive
Potency [2]: inactive
Potency [3]: inactive

OCc1ccccc1O
Potency [1]: inactive
Potency [2]: inactive
Potency [3]: inactive

CCCCOc1ccc(C(=O)CCN2CCCCC2)cc1
Potency [1]: 10 µM (active)
Potency [2]: inactive
Potency [3]: inactive

Cc1c(C)n(CCN(C)C)c2ccc(C(=O)OCCN(C)C)cc12
Potency [1]: inactive
Potency [2]: inactive
Potency [3]: inactive

N[C@H](CO)C(=O)O
Potency [1]: inactive
Potency [3]: inactive

O=C(Nc1ccc(Cl)c(Cl)c1)C1CC1
Potency [1]: inactive
Potency [3]: inactive

Nc1cc(Cl)c(NC2=NCCN2)c(Cl)c1
Potency [1]: 0.708 µM (active)
Potency [3]: inactive

O=C1CCC(c2ccc(-n3ccnc3)cc2)=NN1
Potency [1]: inactive
Potency [2]: inactive
Potency [3]: inactive

COc1ccc(/C=C/C(=O)c2ccc(OC)cc2OC)cc1
Potency [1]: inactive
Potency [3]: inactive

O=C1c2ccccc2C(=O)C1c1ccccc1
Potency [1]: inactive
Potency [2]: inactive
Potency [3]: inactive

CC(C)(C(=O)c1cccnc1)c1cccnc1
Potency [1]: inactive
Potency [3]: inactive

CC(=O)Oc1ccc(C(=C2CCCCC2)c2ccc(OC(C)=O)cc2)cc1
Potency [1]: inactive
Potency [2]: inactive
Potency [3]: inactive

CC(=O)OCC(=O)[C@@]1(OC(C)=O)[C@@H](C)C[C@H]2[C@@H]3C[C@H](F)C4=CC(=O)C=C[C@]4(C)[C@@]3(F)[C@@H](O)C[C@@]21C
Potency [1]: inactive
Potency [2]: inactive
Potency [3]: inactive

CC(=O)OCC(=O)NCCCOc1cccc(CN2CCCCC2)c1
Potency [1]: inactive
Potency [2]: inactive
Potency [3]: inactive

CCOC(=O)OC(C)OC1=C(C(=O)Nc2ccccn2)N(C)S(=O)(=O)c2ccccc21 (stereo not drawn)
Potency [1]: inactive
Potency [2]: inactive
Potency [3]: inactive

CC[N+](CC)(CCNC(=O)C(=O)NCC[N+](CC)(CC)Cc1ccccc1Cl)Cc1ccccc1Cl
Potency [1]: inactive
Potency [3]: inactive
